Common to all, as to test: thermal shift delta Tm vs DMSO control; higher = stronger stabilization (binding)
Holding throughout (conditions): 12.5 µM; protein concentration 2 µM

One experiment relates to LOC_OS02G45750-cb003. An outline of the steps: (§1)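 Rice kinase domain constructs, made in E. coli and purified, were placed in 96-well plates at 2 μM in 19.5 μl of 100 mM potassium phosphate pH 7.5, 150 mM NaCl, 10% glycerol and 5 × SYPRO Orange, with compound in DMSO. A temperature ramp from 25°C to 95°C at 0.05°C/s was used for differential scanning fluorimetry. The melting temperature shift is a triplicate mean compared with DMSO-only protein, derived from Boltzmann fits.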

The next experiment relates to LOC_OS02G54510-cb004. In short, it runs like this: as §1
In the next experiment the test system is LOC_OS03G04050-cb001. In short, it runs like this: as §1
In a further experiment the test system is LOC_OS03G12390-cb001. In short, it runs like this:
as §1

A further experiment has as its system LOC_OS03G27990-cb004. An outline of the steps:
as §1

In the next experiment the test system is LOC_OS03G50450-cb001. In short, it runs like this:
as §1

The next experiment has as its system LOC_OS03G50810-cb003. In short, it runs like this:
as §1

For another experiment, the system named is LOC_OS04G35114-cb001. An outline of the steps: as §1
Another experiment has as its system T1, LOC_OS04G38480-cb003.
T1 sequence (whole entry): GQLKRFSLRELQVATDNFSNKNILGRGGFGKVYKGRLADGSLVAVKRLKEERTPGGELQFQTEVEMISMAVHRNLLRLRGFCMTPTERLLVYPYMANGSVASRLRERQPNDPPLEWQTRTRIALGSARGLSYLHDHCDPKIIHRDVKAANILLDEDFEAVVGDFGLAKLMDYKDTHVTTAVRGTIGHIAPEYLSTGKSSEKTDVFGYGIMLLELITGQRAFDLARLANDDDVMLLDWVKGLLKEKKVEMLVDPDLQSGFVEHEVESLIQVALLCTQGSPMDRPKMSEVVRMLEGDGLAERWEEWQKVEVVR
In short, it runs like this:
as §1

The next experiment concerns T2, LOC_OS04G41100-cb001.
T2 sequence (whole entry): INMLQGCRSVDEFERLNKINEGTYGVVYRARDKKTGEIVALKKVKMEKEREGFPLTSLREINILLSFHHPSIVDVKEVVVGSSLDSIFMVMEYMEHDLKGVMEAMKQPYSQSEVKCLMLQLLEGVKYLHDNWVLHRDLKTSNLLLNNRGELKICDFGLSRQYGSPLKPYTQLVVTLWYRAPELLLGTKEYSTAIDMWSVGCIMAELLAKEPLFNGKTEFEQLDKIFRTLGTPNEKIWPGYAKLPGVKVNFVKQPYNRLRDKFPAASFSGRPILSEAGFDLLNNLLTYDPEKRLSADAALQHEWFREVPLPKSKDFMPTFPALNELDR
An outline of the steps: as §1

The test system of the next experiment is LOC_OS04G57630-cb004. In short, it runs like this:
as §1

A further experiment relates to LOC_OS05G07850-cb002. In short, it runs like this: as §1
In another experiment the test system is LOC_OS05G16824-cb004. An outline of the steps:
as §1

The next experiment deals with LOC_OS05G28520-cb001. An outline of the steps: as §1
A further experiment has as its system LOC_OS05G30820-cb001. In short, it runs like this: as §1
For the next experiment, the system named is LOC_OS05G43570-cb004. In short, it runs like this:
as §1

The next experiment relates to LOC_OS06G16330-cb003. In short, it runs like this:
as §1

The subject of a further experiment is T3, LOC_OS06G22820-cb001.
T3 sequence (whole entry): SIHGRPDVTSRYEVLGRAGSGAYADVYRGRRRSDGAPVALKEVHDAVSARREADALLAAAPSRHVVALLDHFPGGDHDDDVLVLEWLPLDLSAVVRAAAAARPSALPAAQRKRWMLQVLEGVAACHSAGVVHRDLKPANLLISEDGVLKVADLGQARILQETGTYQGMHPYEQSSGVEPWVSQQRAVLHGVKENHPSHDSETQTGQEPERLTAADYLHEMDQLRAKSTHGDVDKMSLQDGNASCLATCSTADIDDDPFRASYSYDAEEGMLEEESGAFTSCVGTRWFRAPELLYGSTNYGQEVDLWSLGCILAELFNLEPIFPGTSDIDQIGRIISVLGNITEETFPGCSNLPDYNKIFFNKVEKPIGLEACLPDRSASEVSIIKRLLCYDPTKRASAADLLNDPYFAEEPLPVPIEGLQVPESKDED
In short, it runs like this: as §1

Another experiment deals with LOC_OS07G06570-cb004. An outline of the steps: as §1
The next experiment concerns LOC_OS07G07230-cb001. In short, it runs like this: as §1

The structures appear in SMILES notation.
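Further: purified Escherichia coli-expressed rice kinase domain construct.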

Chain of LOC_OS06G16330-cb003 (as listed by the source): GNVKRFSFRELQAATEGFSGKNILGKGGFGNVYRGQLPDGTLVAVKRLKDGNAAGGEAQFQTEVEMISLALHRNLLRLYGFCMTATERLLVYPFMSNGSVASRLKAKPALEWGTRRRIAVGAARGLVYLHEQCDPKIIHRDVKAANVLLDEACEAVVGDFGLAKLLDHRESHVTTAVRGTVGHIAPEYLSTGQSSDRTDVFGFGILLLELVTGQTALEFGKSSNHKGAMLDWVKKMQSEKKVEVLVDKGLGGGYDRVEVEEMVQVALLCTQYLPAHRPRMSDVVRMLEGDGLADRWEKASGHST

On to `O=C1CCc2c(Oc3ccc4c(c3)[C@@H]3[C@H](O4)[C@H]3c3nc4cc(C(F)(F)F)ccc4[nH]3)ccnc2N1` [Lifirafenib (BGB-283)], for which the “thermal shift delta Tm” value in the experiment on LOC_OS02G45750-cb003 is 2.06 °C; with LOC_OS02G54510-cb004, 5.22 °C; in the experiment on LOC_OS03G04050-cb001, 0.52 °C; with LOC_OS03G12390-cb001 it was 0.76 °C; in the experiment with LOC_OS03G27990-cb004, 0.6 °C; in the experiment with LOC_OS03G50450-cb001, 0.51 °C. The “thermal shift delta Tm” value is 0.57 °C with LOC_OS03G50810-cb003; 0.81 °C in the experiment on LOC_OS04G35114-cb001; 3.35 °C in the experiment on LOC_OS04G38480-cb003; 0.63 °C in the experiment on LOC_OS04G41100-cb001; 5.81 °C in the experiment with LOC_OS04G57630-cb004; 9.47 °C in the experiment on LOC_OS05G07850-cb002. Further, the “thermal shift delta Tm” value is -0.92 °C with LOC_OS05G16824-cb004; 0.64 °C in the experiment with LOC_OS05G28520-cb001; 0.42 °C with LOC_OS05G30820-cb001; 1.09 °C in the experiment with LOC_OS05G43570-cb004; 2.37 °C in the experiment with LOC_OS06G16330-cb003; 1.16 °C in the experiment with LOC_OS06G22820-cb001. The figures for the “thermal shift delta Tm” value with LOC_OS07G06570-cb004 and in the experiment on LOC_OS07G07230-cb001 were 1.23 °C and -0.15 °C, respectively.
In the case of `O=C1c2c(O)cc(O)cc2OC(c2ccc(O)c(O)c2)C1O` (stereo not given) [Taxifolin (Dihydroquercetin)], the “thermal shift delta Tm” value is 0.74 °C in the experiment on LOC_OS02G45750-cb003; -0.16 °C in the experiment on LOC_OS02G54510-cb004; 0.4 °C with LOC_OS03G04050-cb001; 0.47 °C with LOC_OS03G12390-cb001; 0.2 °C in the experiment on LOC_OS03G27990-cb004; 0.2 °C in the experiment with LOC_OS03G50450-cb001. Besides, the “thermal shift delta Tm” value came out at 0.08 °C with LOC_OS03G50810-cb003; 0.29 °C with LOC_OS04G35114-cb001; 0.17 °C with LOC_OS04G38480-cb003; 0.5 °C in the experiment with LOC_OS04G41100-cb001; 0.11 °C with LOC_OS04G57630-cb004; 3.32 °C with LOC_OS05G07850-cb002. Moreover, the “thermal shift delta Tm” value in the experiment on LOC_OS05G16824-cb004 is -0.02 °C; in the experiment with LOC_OS05G28520-cb001, 0.61 °C; with LOC_OS05G30820-cb001, 0.75 °C; in the experiment on LOC_OS05G43570-cb004, -0.08 °C; in the experiment with LOC_OS06G16330-cb003, -0.04 °C; in the experiment with LOC_OS06G22820-cb001 it was 0.59 °C. Further, the results for the “thermal shift delta Tm” value in the experiment on LOC_OS07G06570-cb004 and in the experiment with LOC_OS07G07230-cb001 were 0.96 °C and 0.52 °C, respectively.
On to `CN1CCN(S(=O)(=O)c2ccc(-c3cnc(N)c(C(=O)Nc4cccnc4)n3)cc2)CC1`, for which the “thermal shift delta Tm” value in the experiment with LOC_OS02G45750-cb003 was determined as 3.58 °C; in the experiment with LOC_OS02G54510-cb004, 0.11 °C; in the experiment with LOC_OS03G04050-cb001, 0.29 °C; in the experiment with LOC_OS03G12390-cb001 it was 1.18 °C; with LOC_OS03G27990-cb004, 0.73 °C; in the experiment on LOC_OS03G50450-cb001 it was 0.63 °C. Besides, the “thermal shift delta Tm” value in the experiment with LOC_OS03G50810-cb003 came to 0.87 °C; in the experiment on LOC_OS04G35114-cb001, 2.43 °C; with LOC_OS04G38480-cb003 it was 1.65 °C; in the experiment with LOC_OS04G41100-cb001, 0.85 °C; in the experiment on LOC_OS04G57630-cb004, 0.6 °C; with LOC_OS05G07850-cb002, 7.93 °C. The “thermal shift delta Tm” value with LOC_OS05G16824-cb004 is 1.41 °C; in the experiment on LOC_OS05G28520-cb001, 0.68 °C; in the experiment with LOC_OS05G30820-cb001 it was 0.46 °C; in the experiment with LOC_OS05G43570-cb004, -0.03 °C; with LOC_OS06G16330-cb003, 2.59 °C; in the experiment with LOC_OS06G22820-cb001, 0.9 °C. The “thermal shift delta Tm” value with LOC_OS07G06570-cb004 is 1.34 °C; with LOC_OS07G07230-cb001, 0.52 °C.

The record behind these values is the supplement of paper PMC9694430.
